Common to all, as to test: NCI-60 one-dose screen, 48 h (100 = growth as untreated, 0 = no growth, -100 = all killed)
Holding throughout (details): 10 µM unless noted

Experiment [1] relates to NCI-H23 lung.
Experiment [2] concerns NCI-H322M lung.
Experiment [3] relates to HOP-62 NSCLC.
Experiment [4] concerns NCI-H460 lung.
The subject of experiment [5] is HOP-92 NSCLC.
Experiment [6] concerns NCI-H522 lung.
In experiment [7] the test system is A549/ATCC NSCLC.
Experiment [8] deals with 786-0 renal.
The test system of experiment [9] is DU-145 prostate.

About 83,000 compounds went through this panel and 20% of them were active in at least one assay; those are over-represented in the sample as a whole.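 The test compound was applied at a single concentration to cells in 96-well plates for 48 hours, and percent growth was recorded.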 Values without a mark were called inactive. Active and inactive are the calls of the source. Rule for the calls: active = growth percent below 10; inactive = the rest.

29 molecules from PubChem BioAssay (NCI) can be followed below.

Regarding `CCOC(=O)CSc1c(-c2ccccc2)c2cc(Cl)ccc2[nH]c1=O`, the growth was 101% in experiment [1]; 94.9% in experiment [2]; 94.5% in experiment [3]; 101% in [4]; 100% in experiment [5]; 91.2% in experiment [6]. The growth is 102% in experiment [7], 97.1% in experiment [8] and 103% in [9].

As to `Fc1cccc(COc2ccc(Nc3ncnc4onc(-c5ccccc5)c34)cc2)c1`, the growth is 18.1% in experiment [1]; 23.1% in experiment [2]; 33.4% in [3]; 2.61% (active) in experiment [4]; 46.3% in [5]; 5.66% (active) in [6]. Moreover, the growth was 19.9% in experiment [7], 8.18% (active) in [8] and -29.8% (active) in experiment [9].

As for `O=c1cc(NC2CCN(CCCc3ccccc3)CC2)c2cc(Cl)ccc2o1`, the growth was -1.92% (active) in experiment [1]; 0.794% (active) in [2]; 0.321% (active) in experiment [3]; -6.31% (active) in experiment [4]; -26.1% (active) in [5]; -31.2% (active) in experiment [6]. For the same molecule, the growth in [7] was 0.692% (active); in experiment [8] it was 18.1%; in [9] it was 15.5%.

As for `O=C(Cn1cc(COc2ncnc3c2cnn3-c2ccccc2)nn1)Nc1cccc2ccccc12`, the growth in experiment [1] is 89%; in experiment [2], 93.2%; in experiment [3], 90.5%; in [4], 93.7%; in experiment [5] it was 82.3%; in [6], 81.1%. Also, the growth in [7] was 92.3%; in experiment [8], 103%; in experiment [9], 97.9%.

With `COc1cc2nc(NC3CCC3)nc(NC3CCN(C(C)C)CC3)c2cc1OC`, the growth in [1] was 92.2%; in [2], 89.2%; in experiment [3], 81.5%; in experiment [4], 58.3%; in experiment [5], 26%; in experiment [6], 30.7%. For the same molecule, the growth in [7] is 4.73% (active); in [8], 68%; in experiment [9] it was 57.1%.

As to `COc1cccc(/C(C#N)=C/c2nc3c(N4CCOCC4)nc(Cl)nc3n2C)c1`, the growth in [1] is 25.6%; in [2], 63.4%; in experiment [3] it was 35.2%; in experiment [4], 17.4%; in experiment [5], -66.3% (active); in [6], -64.7% (active). The growth in [7] is 29.2%; in experiment [8] it was -69.4% (active); in experiment [9], -77.6% (active).

For `CCOC(=O)c1c2c(n3cccc(Cl)c13)C(=O)c1ncccc1C2=O`, the growth in experiment [1] is 34.2%; in experiment [2] it was 26.5%; in [3], 41.9%; in experiment [4] it was 10%; in experiment [5], 87.6%; in experiment [6], 81.3%. In addition, the growth is 38.4% in experiment [7], 73.9% in experiment [8] and 45.8% in experiment [9].

For `COc1cc(/C=C/C(=O)c2ccc(Nc3nc(NCCO)nc(N4CCOCC4)n3)cc2)cc(OC)c1OC`, the growth is 15.7% in experiment [1]; 30.9% in experiment [2]; 34.3% in experiment [3]; -20.8% (active) in experiment [4]; 39.7% in [5]; 24.1% in [6]. Besides, the growth in experiment [7] was 14.4%; in experiment [8], 16.9%; in experiment [9], 17.9%.

With `O=C(/C=C/c1ccc(Cl)cc1)c1ccc(Nc2nc(NCCO)nc(Nc3ccc(Cl)cc3)n2)cc1`, the growth is 87.6% in [1]; 86.7% in [2]; 80.3% in experiment [3]; 54.3% in [4]; 63.1% in experiment [5]; 77.8% in [6]. Besides, the growth in [7] was 51.2%; in experiment [8], 26.9%; in [9] it was 67.7%.

Turning to `COc1cc(/C(C#N)=C/c2nc3c(N4CCOCC4)nc(Cl)nc3n2C)cc(OC)c1OC`, the growth in [1] is 18.2%; in experiment [2], 28.8%; in experiment [3] it was 25.1%; in [4], -3.75% (active); in experiment [5], -4.18% (active); in [6], 15.7%. The growth in experiment [7] is 19.5%; in experiment [8], 6.45% (active); in experiment [9] it was 4.54% (active).

For `CNC(=O)c1cc(Oc2ccc(CC(=O)Nc3cc(C(C)(C)C)cn3C)cc2)ccn1`, the growth in experiment [1] is 50.2%; in [2], 93%; in experiment [3], 56%; in experiment [4], 74.8%; in experiment [5], 84%; in experiment [6] it was 75.1%. Moreover, the growth is 68.9% in experiment [7], 89.7% in [8] and 93.9% in experiment [9].

Take `Cc1ccccc1CNC(=O)C1CN(c2ccc(Cl)cc2)N(c2ccc(Cl)cc2)C1=O` (stereo unspecified): the growth is 90.6% in experiment [1]; 89.1% in [2]; 83.2% in experiment [3]; 91.4% in experiment [4]; 96.9% in [5]; 68.5% in [6]. Moreover, the results for the growth in experiment [7], in [8] and in experiment [9] were 64.4%, 96.7% and 99.7%, respectively.

Consider `O=C(c1ccccc1)N(C(=S)NCCc1ccc(Cl)cc1)c1ccc(Cl)cc1`, for which the growth was 74.7% in experiment [1]; 75.9% in experiment [2]; 91.3% in experiment [3]; 80.1% in experiment [4]; 76.3% in [5]; 92.1% in experiment [6]. Also, the growth in experiment [7] was 82.4%; in experiment [8] it was 57.2%; in [9] it was 29.3%.

As to `CCCCN1CCN(c2ccc3nc(-c4ccc5nc(-c6ccc(OCC)cc6)[nH]c5c4)[nH]c3c2)CC1`, the growth in [1] is 64.1%; in [2] it was 82.4%; in experiment [3], 46.2%; in experiment [4], 75.9%; in experiment [5], 95.9%; in experiment [6] it was 68.8%. Moreover, the growth in experiment [7] was 86.5%; in experiment [8] it was 75.3%; in experiment [9], 68.7%.

Turning to `N#C/C(=C\c1c(-c2ccccc2)[nH]c2ccccc12)C(=O)c1ccccc1`, the growth in experiment [1] is 47.9%; in experiment [2], 53.3%; in [3], 43%; in [4] it was 18.9%; in experiment [5] it was 77.5%; in experiment [6] it was 57.1%. Besides, the growth is 50.2% in experiment [7], 50.1% in experiment [8] and 31.7% in experiment [9].

On to `NCCCNc1nc2ccccc2c2c(=O)c3cc(F)ccc3sc12`, for which the growth is 70% in experiment [1]; 41.9% in [2]; 32.8% in experiment [3]; -74.7% (active) in experiment [4]; 8.11% (active) in experiment [5]; -42.7% (active) in experiment [6]. The values for the growth in [7], in [8] and in experiment [9] were -29.3% (active), 1.83% (active) and -22.8% (active), respectively.

In the case of `Cc1cccc2c(=O)c3c(sc12)c(N1CCNCC1)nc1ccccc13`, the growth in [1] is 80.4%; in experiment [2], 74.5%; in [3] it was 73.6%; in experiment [4], 80%; in [5], 53.7%; in [6] it was 82.6%. The growth in [7] was 78.3%; in experiment [8] it was 78.1%; in [9], 67.5%.

Consider `CNCCNc1nc2ccccc2c2c(=O)c3cc(OC)ccc3sc12`, for which the growth was 69.6% in [1]; 38.8% in experiment [2]; 41.2% in [3]; -72.2% (active) in [4]; 23.9% in experiment [5]; 9.6% (active) in [6]. The growth in [7] was 24.6%; in experiment [8], 10.7%; in [9] it was -25.6% (active).

Consider `COC(=O)c1c2c(c(C)[n+]([O-])c1C)C(=O)C(NCc1ccc(F)c(F)c1)=CC2=O`, for which the growth in experiment [1] is -5.8% (active); in [2], 13.4%; in experiment [3], 33.1%; in [4], 4.7% (active); in [5], 51.1%; in experiment [6], 22%. The growth is 8.81% (active) in experiment [7], 48.2% in [8] and 42% in experiment [9].

For `Cc1sc2ncn(CC(=O)Nc3ccc(S(N)(=O)=O)cc3)c(=O)c2c1C`, the growth was 102% in experiment [1]; 96.8% in experiment [2]; 101% in experiment [3]; 105% in experiment [4]; 102% in experiment [5]; 92.5% in experiment [6]. The growth in [7] is 98%; in experiment [8], 101%; in experiment [9], 112%.

Turning to `CNCCNc1nc2ccccc2c2c(=O)c3cccc(OC)c3sc12`, the growth in experiment [1] was 47.1%; in experiment [2], 33.8%; in experiment [3] it was 34.1%; in [4], -68.2% (active); in experiment [5], 5.16% (active); in experiment [6], 27.5%. Also, the growth is 17.9% in experiment [7], 26.5% in experiment [8] and 12.6% in [9].

Turning to `O=C1CCC(N2C(=O)c3cccc(NCCCCCCOc4ccc(Nc5nccc(Nc6ccccc6)n5)cc4)c3C2=O)C(=O)N1` (stereo unspecified), the growth is 62.6% in experiment [1]; 91.6% in experiment [2]; 84.2% in experiment [3]; 83.6% in experiment [4]; 84.1% in experiment [5]; 76.6% in experiment [6]. Further, the growth in experiment [7] is 81.6%; in [8], 91.9%; in experiment [9], 97.8%.

For the molecule `Cc1ccc(C2CC(c3ccc(Nc4nc(NCCO)nc(Nc5ccc(Cl)cc5)n4)cc3)=NN2c2cc(Cl)cc(Cl)c2)cc1` (stereo unspecified), the growth in experiment [1] is 92.5%; in [2] it was 85%; in experiment [3], 82.8%; in experiment [4] it was 98.9%; in experiment [5], 101%; in [6], 104%. For the same molecule, the growth in experiment [7] is 94.2%; in experiment [8], 102%; in experiment [9], 112%.

As to `COc1ccc(/C=C/C(=O)c2ccc(Nc3nc(NCCO)nc(Nc4ccc(Cl)cc4)n3)cc2)cc1`, the growth in experiment [1] is 89.6%; in experiment [2] it was 93.6%; in [3], 87.8%; in experiment [4], 61.7%; in experiment [5], 86.7%; in [6] it was 71.6%. For the same molecule, the figures for the growth in experiment [7], in experiment [8] and in experiment [9] were 50.2%, 63.9% and 71.4%, respectively.

Consider `COc1cc(C=C2C(=O)N(C)C(=O)N(C)C2=O)cc(CN2CCCCC2)c1O`, for which the growth in experiment [1] was 96.6%; in [2], 102%; in experiment [3], 93.1%; in experiment [4] it was 108%; in [5] it was 101%; in experiment [6], 94.3%. Besides, the figures for the growth in experiment [7], in experiment [8] and in experiment [9] were 100%, 95.5% and 104%, respectively.

For the molecule `Cc1nc(Nc2cn[nH]c2C(=O)Nc2ccc(CN3CCN(C)CC3)cc2)c2ccsc2n1`, the growth in experiment [1] is 95.5%; in experiment [2] it was 88.1%; in [3], 107%; in experiment [4], 109%; in experiment [5], 90.6%; in [6], 72%. The growth was 66.9% in [7], 65.1% in experiment [8] and 102% in [9].

Turning to `O=c1c2cc(F)ccc2sc2c(Nc3ccncc3)nc3ccccc3c12`, the growth is 45.9% in experiment [1]; 81.4% in [2]; 34.7% in [3]; -76.7% (active) in [4]; 54.5% in experiment [5]; 5.65% (active) in experiment [6]. Further, the growth in experiment [7] is -43.8% (active); in [8], -79.8% (active); in experiment [9], 4.28% (active).

With `COc1cc(C2CC(c3ccc(Nc4nc(NCCO)nc(N5CCOCC5)n4)cc3)=NN2c2cc(Cl)cc(Cl)c2)cc(OC)c1OC` (stereo unspecified), the growth in experiment [1] was 56.7%; in [2], 72.6%; in [3] it was 67.2%; in experiment [4], 22.2%; in [5], 32.7%; in experiment [6], 66%. The growth is 36.6% in [7], 12.5% in experiment [8] and 67.5% in [9].

Regarding `COC(=O)[C@H](NC(=O)C1(C)CCC[C@]2(C)[C@H]3C[C@H]4C(C(C)C)=C[C@]3(CC[C@@H]12)[C@@H]1C(=O)CCC(=O)[C@@H]14)C(C)C` (stereo partly specified), the growth is 103% in [1]; 96.2% in experiment [2]; 99.8% in experiment [3]; 113% in experiment [4]; 96.8% in experiment [5]; 102% in experiment [6]. Moreover, the figures for the growth in experiment [7], in experiment [8] and in experiment [9] were 94.4%, 102% and 106%, respectively.
